# Test results taken from PubChem BioAssay AID1048 (The Scripps Research Institute Molecular Screening Center, 2008).
# Out of some 99,000 compounds screened, about 390 (0.39%) were called active. The list comes from a sample in which actives are over-represented; it also holds similar structures and randomly drawn compounds. A number with no mark means an inactive call. Rule as the data show it: active = TR-FRET ratio above about 2000; inactive = the rest.
# Assay: signal artefacts in PPARgamma/SRC-3 readout – biochemical, TR-FRET ratio, artefact control for PPARgamma SRC-3 recruitment agonists (AID 1048)
# Conditions: TR-FRET artefact counter-screen, PPARgamma/SRC-3 format; at 8 µM; active compounds read high
row,SMILES,TR-FRET ratio
1,CCc1ccc(NC(=O)CC2C(=O)NCCN2C(=S)Nc2ccccc2)cc1 (centres undefined),1500
2,CC1Cc2ccccc2N1C(=O)CSc1nnc(C2CC2)n1C (centres undefined),1630
3,CCCCOc1ccc(N(CC(=O)NC(C)C)C(=O)CCC(=O)Nc2ccccn2)cc1,1760
4,CC(=O)c1ccc(NC(=S)N(Cc2ccccc2)C(C)C2CC2)cc1 (centres undefined),1760
5,Cc1csc(CN(C)C(=O)CC2C(=O)NCCN2CC(C)(C)C)n1 (centres undefined),1590
6,CCN(CC)CCNc1nc(-c2ccc(OC(F)F)cc2)c(C)s1,1480
7,COc1ccc(CN2CCCC(CNC(=O)c3ccc(F)cc3)C2)cc1OC (centres undefined),1700
8,COc1ccc(CCNC(=O)COC(=O)C2CCCCC2)cc1,1330
9,Cc1cccc2nc(CSc3nc4[nH]ncc4c(=O)n3-c3cccc(Cl)c3)cc(=O)n12,1540
10,CCOC(=O)C1C(c2ccc(Cl)cc2)NC(=S)NC1(O)C(F)(F)F (centres undefined),1580
11,CN1/C(=C\C(=O)c2cccnc2Cl)C(C)(C)c2ccccc21,1630
12,Cc1cc(OCC(=O)NC2CCN(C)CC2)ccc1[N+](=O)[O-],1610
13,CC(C)CNC(=O)C(=O)Nc1ccc(N(C)C)cc1,1510
14,O=C(c1ccccc1Cl)N(Cc1ccccc1F)N1C(=O)CCCC1=O,1570
15,COc1ccc(C)cc1NC(=O)Nc1ccccc1SC,1480
16,O=C(C1CCN(C2CCN(Cc3cccc4c3OCO4)CC2)CC1)N1CCOCC1,1420
17,CN1CCN(S(=O)(=O)c2cccc(C(=O)O)c2)CC1,1540

row,SMILES,TR-FRET ratio
1,O=C(CCN1CCCCC1)N=Nc1c(O)[nH]c2ccccc12,1900
2,CCOC(=O)c1c(C)n(C)c2ccc(OC)c(NS(=O)(=O)CC)c12,1490
3,CN(c1ccccc1)c1nc(N)c([N+](=O)[O-])c(NCc2ccco2)n1,1700
4,COc1ccc(/C=N/NC(=O)c2ccccc2)cc1OS(=O)(=O)c1ccccc1,1630
5,COc1ccc2c(c1)C(SCC(=O)NCc1ccccc1)CC(C)(C)O2 (centres undefined),1590
6,COc1cc(CNc2ncn[nH]2)ccc1OCc1ccccc1C,1650
7,CCN(CC)c1ccc(C(=O)N/N=C/c2ccc(N3CCOCC3)cc2)cc1,1580
8,COc1cccc(OC)c1C(=O)NC(=S)Nc1ccc(N2CCOCC2)c(Cl)c1,1350
9,CC(C)c1nc(CNC(=O)CC2C(=O)NCCN2Cc2ccoc2)cs1 (centres undefined),1610
10,COc1cc(COCC(O)CN2CCN(Cc3ccc4c(c3)OCO4)CC2)cc(OC)c1OC (centres undefined),1800
11,CN(Cc1ccccn1)Cc1nc(-c2ccc(Cl)cc2)no1,1430
12,CC(=O)Nc1ccccc1OC(C)C(=O)N1CCC(C)CC1 (centres undefined),1390
13,N/C(Cc1ccc([N+](=O)[O-])cc1)=N\OC(=O)C1CCCCC1,1640
14,CCOc1ccc(NC(=O)CSc2nc3ccccc3c(=O)n2Cc2cccs2)cc1,1640
15,COC(=O)c1ccc(C(=O)OC)c(NC(=S)N2CCN(c3ccc(F)cc3)CC2)c1,1500
16,Cc1cc(C2=NNC(=Nc3ccc(S(=O)(=O)N4CCOCC4)cc3)SC2)c(C)n1CC1CCCO1 (centres undefined),1650
17,Cc1nc(N2CCN(c3ccccn3)CC2)c2c(C)c(C(=O)Nc3ccc(F)cc3)sc2n1,1960
